This passage reports growth results from PubChem BioAssay (NCI).

About 83,000 compounds went through this panel and 20% of them were active in at least one assay; those are over-represented in the sample as a whole.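 For each line, cells grew in 96-well plates with the test compound present at a single concentration for 48 hours.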 Values without a mark were called inactive. Activity calls are given as the source filed them. How the source made its calls: active means growth percent below 10; inactive means the rest.

The test system of this test is MDA-MB-468 breast. Put plainly: NCI-60 one-dose screen, 48 h (100 = growth as untreated, 0 = no growth, -100 = all killed). To be noted: 10 µM unless noted.
For the molecule `CCc1ccc(Oc2c(-c3ccc(OCc4ccc(Cl)cc4)cc3O)n[nH]c2C(F)(F)F)cc1`, the growth was 13.1%.

As for `CSc1nc(N)c2[nH]c(-c3cc4ccccc4[nH]c3=O)nc2n1`, the growth was 1.87% (active).

As for `CCOC(=O)C1=C(C)Nc2nc3ccccc3n2C1c1cccc(Br)c1` (stereo not given), the growth was 54.2%.

`N=C(N)c1ccc(-c2ccc(/C=C/c3ccccc3)s2)cc1`: the growth was -67.3% (active).

Turning to `COc1cc(/C=C2\CN(S(=O)(=O)c3ccccc3)C/C(=C\c3cc(CN4CCCC4)c(O)c(OC)c3)C2=O)cc(CN2CCCC2)c1O`, the growth is -32.1% (active).

On to `O=c1cc(-c2ccccc2)[nH]c2c1CCCC2`, for which the growth is 39.9%.

With `COC(c1ccccc1)C(Br)C(=O)c1ccccc1` (stereo not given), the growth was 94.8%.

With `N#Cc1c(-c2cccs2)cc(-c2cnccn2)nc1SCC(=O)N/N=C/c1cccs1`, the growth was 64.6%.

For `COc1ccc(OC)c(-c2c(C#N)c(-c3cccs3)nc3c2c(-c2ccccc2)nn3-c2ccccc2)c1`, the growth is 104%.

For `COc1cccc(/C=N\Nc2ccc([N+](=O)[O-])cn2)c1O`, the growth was 26.4%.

As to `NS(=O)(=O)Oc1ccc(NC(=O)C23CC4CC(CC(C4)C2)C3)cc1Cl`, the growth was 103%.

As for `CC(CN(C)C)Oc1ccc(OC(C)CN(C)C)c2c1C(=O)c1ccccc1C2=O` (stereo not given), the growth is 33.2%.

Consider `NNC(=O)CNC(=O)Nc1n[nH]c(=S)s1`, for which the growth was 111%.

For `CC(=O)CC(=O)SC1=NCCS1`, the growth was 124%.

As for `COC(/C=C/c1ccc([N+](=O)[O-])cc1)OC`, the growth was 73.4%.

With `CC1(C)OCC2OC3(C(=O)O)OC(C)(C)OC3C2O1` (stereo not given), the growth is 98.5%.

Turning to `Cc1c(-c2ccc(O)cc2)n(Cc2ccc(OCCN3CCCCCC3)cc2)c2ccc(O)cc12`, the growth was 74%.

For the molecule `Oc1c(CN2CCC(N3CCCCC3)CC2)cc(Cc2cc(CN3CCC(N4CCCCC4)CC3)c(O)c3ncccc23)c2cccnc12`, the growth is -39.2% (active).

`C/C(=C(/c1ccc(O)cc1)c1ccc(OCCN(C)C)cc1)c1ccc(Cl)cc1`: the growth was 22.2%.

Turning to `CC[C@H](Nc1nc(N)nc(C)c1C#N)c1nc2cccc(NCCCCCC(=O)NO)c2c(=O)n1-c1ccccc1`, the growth was 11.7%.

Regarding `CCc1ccccc1-n1[nH]c(C)c(C=N)c1=O`, the growth was 90.3%.

As to `COc1ccc(/C=c2\nc3n(-c4ccccc4)c4nc5c6c(sc5c(=N)n4n-3c2=O)CCCC6)cc1`, the growth is 90.1%.

Regarding `NC1=NN(O)C2=CC([N+](=O)[O-])C=CC2=N1` (stereo not given), the growth was 107%.

Consider `Cc1cnc(C(=O)NNc2nc3sc4c(c3c(=O)n2C)C(C)CCC4)cn1` (stereo not given), for which the growth is -28% (active).

In the case of `CC(=O)Nc1cc(F)cc(C(F)(F)F)c1Cl`, the growth was 86.3%.

On to `COc1ccc2nc(-c3ccc(OC)c(OC)c3)cc(-c3nnc(SCC(=O)Nc4ccc(/C(C)=N\O)cc4)n3-c3ccccc3)c2c1`, for which the growth was 56.2%.

As for `COC(=O)c1cc2cc(-c3ccc(OC)cc3)cnc2[nH]1`, the growth is 17.4%.

Take `O=C1/C(=C/c2ccc(O)cc2)Oc2ccc(Cl)cc21`: the growth was 131%.

`Cc1ccc(C(=O)/C(=C/c2ccc([N+](=O)[O-])cc2)SCc2ccc(Cl)cc2)cc1`: the growth was 72.9%.

Consider `CCN(CC)CCCCNc1c2ccccc2[n+](C)c2c1[nH]c1ccccc12`, for which the growth is -58.5% (active).

`COC(=O)c1ccc(NC(=O)CSc2nc(-c3ccc(F)cc3)nc3ccccc23)cc1`: the growth is 80.1%.

Regarding `Cc1c(C(=O)O[C@H]2[C@@H]3[C@H](C)CC[C@H]3[C@]3(C)O[C@@]2(C2CCCCC2)C[C@H]3OC(=O)CO)ccc2ccccc12`, the growth was 22.5%.

On to `Cc1ccc(-c2csc(NC(=O)CN3CCN(c4cc5c(cc4F)c(=O)c(C(=O)O)cn5C4CC4)CC3)n2)cc1`, for which the growth is 3.21% (active).

In the case of `CN1/C(=C/C=C/c2n(Cc3ccc4ccccc4c3)c(Cl)c(Cl)[n+]2Cc2ccc3ccccc3c2)Oc2ccccc21`, the growth is -56.7% (active).

Consider `Cc1ccc(-c2nc(C(Cl)Cl)n3nc(-c4ccccc4)cc3n2)cc1`, for which the growth is -21.1% (active).

Take `CCOc1ccc(C(CN2CCOCC2)C(C)=O)cc1OC` (stereo not given): the growth was 13.9%.

On to `O[C@@H](c1cc(C(F)(F)F)nc2c(C(F)(F)F)cccc12)[C@H]1CCCCN1`, for which the growth is 42.6%.

As to `COC(=O)c1ccc2c(C(=Nc3ccc(N(C)C(=O)CN4CCN(C)CC4)cc3)c3ccccc3)c(O)[nH]c2c1`, the growth is 91%.

On to `N#C/C(=C/c1ccc([N+](=O)[O-])cc1)n1nnc2cc(F)c(F)cc21`, for which the growth was 19.8%.

Regarding `CCCCCCCCCCCCSC1=CC(=O)C=CC1=O`, the growth is 82.8%.
